Screening data (PubChem)
In the library only some 1.7% were active in any assay of this set; here they are far more common.
LYPLA2 inh – LYPLA2 inhibitors, primary screen, counter-screen for PME1 inhibitor project, biochemical, fluorescence polarization, FP-Rh probe ABPP; Acyl-protein thioesterase 2 (Homo sapiens), O95372; AID 2177, 2009; recombinant LYPLA2; inhibition, % at 5.9 µM; 0.38% of 320,000 active;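 active means inhibition above the screen-wide mean plus 3 SD, limit set per campaign, cut at about 26% in these data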
EBNA-1 inh – EBNA-1 DNA-binding inhibitors, primary screen, biochemical, fluorescence polarization. inhibition, % at 14.8 µM. 0.34% of 300,000 active. AID 1950, 2009; in the data active means inhibition above about 28%
PAD4 FP inh – human PAD4 inhibitors, primary screen, biochemical, fluorescence polarization, 1536-well format; inhibition, % at 6.36 µM; recombinant PAD4, RCA probe fluorescence polarization; 0.41% of 330,000 active; AID 485272, 2010; Protein-arginine deiminase type-4 (Homo sapiens), Q9UM07;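 active means percent inhibition above a cutoff equal to the mean of all tested compounds plus 3 SD, cut at about 15% in these data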
ZTA DNA inh – blocks Epstein-Barr virus ZTA, an EBNA-1 counter-screen. P03206. 0.15% of 320,000 active. AID 2234. ZTA-DNA binding, fluorescence polarization. inhibition, % at 11 µM; in the data active means inhibition above about 33%
Target sequence (P03206 whole entry, looked up): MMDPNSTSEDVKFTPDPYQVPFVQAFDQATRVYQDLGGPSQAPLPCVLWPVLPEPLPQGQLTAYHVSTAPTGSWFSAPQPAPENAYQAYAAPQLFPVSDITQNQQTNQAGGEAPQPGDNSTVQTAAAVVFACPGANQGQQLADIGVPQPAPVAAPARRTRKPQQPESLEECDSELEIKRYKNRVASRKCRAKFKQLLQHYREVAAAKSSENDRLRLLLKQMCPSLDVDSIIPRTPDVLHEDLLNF
LYPLA1 inh – LYPLA1 inhibitors, primary screen, counter-screen for PME1 inhibitor project, biochemical, fluorescence polarization, FP-Rh probe ABPP. AID 2174, 2009. 0.16% of 320,000 active. Acyl-protein thioesterase 1 (Homo sapiens), O75608. recombinant LYPLA1. inhibition, % at 5.9 µM;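 active means inhibition above the mean of all tested compounds plus 3 SD, set per campaign, cut at about 14% in these data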;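 further: inhibitors block serine hydrolase probe labeling of LYPLA1 so polarization falls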
GSTO1 counter – inhibitors of recombinant GSTO1, primary screen, counter-screen for RBBP9 inhibitor project, biochemical, fluorescence polarization. inhibition, % at 5.96 µM. 1.1% of 300,000 active. activity-based probe fluorescence polarization. Glutathione S-transferase omega-1 (Homo sapiens), P78417;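 active means inhibition above the campaign mean inhibition plus 3 SD, cut at about 35% in these data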
Target sequence (P78417 whole entry, looked up): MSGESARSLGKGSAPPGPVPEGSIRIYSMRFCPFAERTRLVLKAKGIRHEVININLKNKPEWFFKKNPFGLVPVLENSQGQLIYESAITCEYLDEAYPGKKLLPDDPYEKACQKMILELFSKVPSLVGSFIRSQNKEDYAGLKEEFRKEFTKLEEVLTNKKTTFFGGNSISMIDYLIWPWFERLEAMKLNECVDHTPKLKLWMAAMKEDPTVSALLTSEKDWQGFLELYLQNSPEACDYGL
GSTO1 inh conf – GSTO1 inhibitor hit confirmation, counter-screen for RBBP9 inhibitor project, biochemical, fluorescence polarization, triplicate. shares compounds with GSTO1 counter. 54% of 2,400 active. recombinant GSTO1, probe fluorescence polarization. inhibition, % at 5.96 µM;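 active means inhibition above the primary screen's cutoff, its mean inhibition plus 3 SD, cut at about 35% in these data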;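 further: loss of polarization as inhibitors block binding of rhodamine sulfonate ester activity probe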
Of the large screens only hits and unclear results are named; the others gave an inactive call (follow-up assays come after a bar, where shown).

CCC(=O)NN1CCN(c2ccncc2S(=O)(=O)N2CCCCC2)CC1	none
O=c1c2cc([N+](=O)[O-])cc([N+](=O)[O-])c2[nH]n1-c1ccccc1	none
Cc1c(C#N)c(NC(=O)CCl)n(Cc2ccccc2)c1C	GSTO1 counter 86 | GSTO1 inh conf 91
CSc1ncccc1C(=O)OCC(=O)Nc1ccc(N2CCOCC2)cc1	none (no result: LYPLA2 inh, EBNA-1 inh, ZTA DNA inh, LYPLA1 inh, GSTO1 counter)
CCN(CC)c1ccc(C=Nc2ccc(N(C)C)cc2)c(O)c1	EBNA-1 inh active, ZTA DNA inh active, GSTO1 counter 66 | GSTO1 inh conf inactive
CCN(c1ccc(NC(=O)COC(=O)CCC(=O)c2ccc(F)cc2)cc1)C(C)C	GSTO1 counter 38 | GSTO1 inh conf inactive
CC(C)CN(C(=O)CSc1ccc2c(c1)OCCO2)c1c(N)n(CC(C)C)c(=O)[nH]c1=O	none (no result: EBNA-1 inh, GSTO1 counter)
O=[N+]([O-])c1ccc(Cl)c(/C=N/n2c(-c3ccncc3)n[nH]c2=S)c1	GSTO1 counter 49.7 | GSTO1 inh conf inactive
O=C(NC1CCCC1)c1ccc2nc(-c3ccco3)c(-c3ccco3)nc2c1	GSTO1 counter 63 | GSTO1 inh conf 38
CCc1cccc2c(C(=O)COC(=O)c3ccc([N+](=O)[O-])s3)c[nH]c12	GSTO1 counter 52.7 | GSTO1 inh conf inactive
COc1cc(NC(=O)c2ccccc2)c(OC)cc1NC(=O)Cc1ccc(F)cc1	none
CN(C)c1ccc(O)c2c1CC1CC3C(N(C)C)C(=O)C(C(N)=O)=C(O)[C@@]3(O)C(=O)C1=C2O (stereo partly drawn)	GSTO1 counter 48.0 | GSTO1 inh conf inactive
Cc1ccc(O)c(CNc2cccc3cccnc23)c1	none
CCOC(=O)C1CCN(C(=O)Nc2ccc3c(c2)nc(C)n3C)CC1	none
CC1(S(=O)(=O)O)CC(=O)c2ccccc2C1=O (stereo not drawn)	GSTO1 counter 74 | GSTO1 inh conf 74
CCC(C(=O)NCCCN1CCCC1=O)n1c2ccccc2c2nc(=O)cc(C)n21 (stereo not drawn)	none
O=C(OCC(=O)c1c[nH]c2ccccc12)c1ccc([N+](=O)[O-])s1	GSTO1 counter 45.5 | GSTO1 inh conf inactive
Cc1c(C#N)c(NC(=O)CCl)n(Cc2ccc(F)cc2)c1C	GSTO1 counter 81 | GSTO1 inh conf 96
CC(C)C(=O)N1CCN(c2ccccc2NC(=O)c2cc([N+](=O)[O-])ccc2N2CCOCC2)CC1	none
O=C(O)CC(CCc1ccccc1)OC1OC(CO)C(O)C(O)C1O (stereo not drawn)	GSTO1 counter 53 | GSTO1 inh conf inactive
COC(=O)CCC(=O)OC1(C)C(=O)C=C2C=C(C3CC3)N(Cc3ccc4c(c3)OCO4)C=C2C1=O (stereo not drawn)	GSTO1 counter 44.5 | GSTO1 inh conf inactive
COc1ccccc1C(=O)NCC(=O)N1CC=C(c2ccccc2)CC1	none (no result: EBNA-1 inh, GSTO1 counter)
CCOC(=O)C1=C(C)NC(C)=C(C(=O)OC)C1c1ccco1 (stereo not drawn)	none
COc1cc(C(C2C(=O)CC(C)(C)CC2=O)C2C(=O)CC(C)(C)CC2=O)ccc1OC(C)=O	none
Cc1cccc(N2CCN(S(=O)(=O)c3cc4c(cc3Cl)NC(=O)CO4)CC2)c1C	none
Cc1ccc(-c2cnn(-c3ccccc3)c2N)cc1	none
CCOC(=O)Cc1c(C)c2c(O)cc(O)cc2oc1=O	GSTO1 counter 59 | GSTO1 inh conf inactive
CCOC(=O)C1CCN(C(=O)Nc2ccc3nc(-c4ccco4)c(-c4ccco4)nc3c2)CC1	GSTO1 counter 79.8 | GSTO1 inh conf inactive
CC1CCN(c2ccc(/C=N/n3nnnc3N)cc2[N+](=O)[O-])CC1	none
Nc1nc2c(s1)CCc1c-2cnn1-c1ccccc1	PAD4 FP inh 40, GSTO1 counter 72 | GSTO1 inh conf 71
CCOC(=O)C1=C(C)N(c2ccc(C)cc2)C(=O)/C1=C\c1ccc(O)c(OC)c1	GSTO1 counter 46.1 | GSTO1 inh conf inactive
O=C(CCn1c(=O)oc2cc(Cl)ccc21)Nc1ccc(O)cc1	none
